Data reported in the supplement of paper PMC4840960.

test system: E18 rat cortical neuron-glia co-culture; test: fiber score / MBP score (myelination specific beyond OL differentiation) (ratio); higher = more myelination-specific MBP alignment; settings: 1 µM; treatment time: 8 days (DIV5-DIV13)
In short: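 Library compounds were applied at 1 or 5 µM in myelination medium, DIV5 to DIV13, to primary E18 rat cortical co-cultures grown at 20,000 cells/well in 96-well plates. After 4 % paraformaldehyde fixation and MBP/Olig2/DAPI immunostaining, four 10X fields per well in duplicate wells were scored. Each value is continuous MBP fiber length per Olig2+ nucleus divided by thresholded MBP area × intensity per Olig2+ nucleus.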

Compound	fiber score / MBP score
CC(C)NCC(O)COc1cccc2ccccc12 (stereo not drawn) [Propranolol]	1.55
CC(=O)NC[C@H]1CN(c2ccc(N3CCOCC3)c(F)c2)C(=O)O1 [linezolid]	0.899
O=C1Nc2ccccc2/C1=C1/Nc2ccccc2C1=O [Indirubin]	0.896
C#C[C@]1(O)CC[C@H]2[C@@H]3CCC4=CC(=O)CC[C@@H]4[C@H]3CC[C@@]21C [Norethindrone]	0.894
Brc1c(NC2=NCCN2)ccc2nccnc12 [Brimonidine]	0.915
Cn1nnc2c(C(N)=O)ncn2c1=O [Temozolomide]	0.532
Cc1ccc(-c2cc(C(F)(F)F)nn2-c2ccc(S(N)(=O)=O)cc2)cc1 [Celecoxib]	0.757
C[C@@H]1C[C@H]2[C@@H]3CCC4=CC(=O)C=C[C@]4(C)[C@@]3(F)[C@@H](O)C[C@]2(C)[C@H]1C(=O)CO [Desoximetasone]	0.95
CC(=O)OCC(=O)[C@@]1(O)CC[C@H]2[C@@H]3CCC4=CC(=O)CC[C@]4(C)[C@H]3C(=O)C[C@@]21C [Cortisone acetate]	0.82
CCOC(=O)c1ccc(OC(=O)CCCCCNC(=N)N)cc1 [Gabexate]	0.709
CN(C)[C@@H]1C(O)=C(C(N)=O)C(=O)[C@@]2(O)C(O)=C3C(=O)c4c(O)cccc4C[C@H]3C[C@@H]12 [Sancycline]	0.961
CCN(CC)CCNC(=O)c1cc(Cl)c(N)cc1OC [Metoclopramide]	0.848
COc1cc2nc(N(C)CCCNC(=O)C3CCCO3)nc(N)c2cc1OC (stereo not drawn) [Alfuzosin]	0.472
